Experimental data reported in the supplement of paper PMC6555819.

How the values were obtained:
Assay in all cases: PBM binding z-score (relative to random genomic background probes); higher = stronger binding; sequences stand for … in GC…GCGATTGACAGCGTAGAATGAAGG
[1] = test system: PPARg:RXRa DBDmut IVT, anti-RXR (DBD mutation: RXRa K156A/R161A, NR concentration 270 nM, RXRa partner concentration 90 nM)
How it was run: (§1)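 Custom Agilent 4×180K protein-binding microarrays carried double-stranded probes. Their 34-nt variable regions held direct-repeat seeds, single-nucleotide variants, half-site ablations and random human genomic background sequences. Arrays were incubated 1 h with ligand-free nuclear receptor dimers in PBS pH 7.4, 2% milk, 0.02% Triton X-100, 1 mM DTT, 0.2 mg/mL BSA and 0.4 mg/ml salmon testes DNA. Antibodies against each partner (one per run) detected binding, and scanned fluorescence was regression-normalized. Binding z-scores use random background probes as reference.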

[2] = test system: PPARg:RXRa IVT, anti-PPARg (NR concentration 270 nM, RXRa partner concentration 90 nM)
How it was run: as §1

[3] = test system: PPARg DBDmut:RXRa IVT, anti-PPARg (DBD mutation: PPARg1 K132A/R137A, NR concentration 270 nM, RXRa partner concentration 90 nM)
How it was run: as §1

[4] = test system: PPARg DBDmut IVT, anti-PPARg (DBD mutation: PPARg1 K132A/R137A, NR concentration 270 nM)
How it was run: as §1

[5] = test system: PPARg homodimer (NR concentration 180 nM)
How it was run: as §1

[6] = test system: PXR:RXRa (NR concentration 270 nM, RXRa partner concentration 90 nM)
How it was run: as §1

[7] = test system: PXR homodimer (NR concentration 270 nM)
How it was run: as §1

[8] = test system: RARa:RXR (NR concentration 270 nM, RXRa partner concentration 90 nM)
How it was run: as §1

[9] = test system: RARa homodimer (NR concentration 270 nM)
How it was run: as §1

[10] = test system: RARb:RXRa (NR concentration 270 nM, RXRa partner concentration 90 nM)
How it was run: as §1

[11] = test system: RARb homodimer (NR concentration 270 nM)
How it was run: as §1

[12] = test system: RARg:RXRa (NR concentration 270 nM, RXRa partner concentration 90 nM)
How it was run: as §1

[13] = test system: RARg homodimer (NR concentration 270 nM)
How it was run: as §1

[14] = test system: RXRa DBDmut IVT, anti-RXR (DBD mutation: RXRa K156A/R161A, NR concentration 90 nM)
How it was run: as §1

[15] = test system: RXRa homodimer (NR concentration 180 nM)
How it was run: as §1

[16] = test system: THRa:RXRa (NR concentration 90 nM, RXRa partner concentration 90 nM)
How it was run: as §1

[17] = test system: THRa homodimer (NR concentration 90 nM)
How it was run: as §1

[18] = test system: VDR homodimer (NR concentration 270 nM)
How it was run: as §1

Sequence | PBM binding z-score [1] | PBM binding z-score [2] | PBM binding z-score [3] | PBM binding z-score [4] | PBM binding z-score [5] | PBM binding z-score [6] | PBM binding z-score [7] | PBM binding z-score [8] | PBM binding z-score [9] | PBM binding z-score [10] | PBM binding z-score [11] | PBM binding z-score [12] | PBM binding z-score [13] | PBM binding z-score [14] | PBM binding z-score [15] | PBM binding z-score [16] | PBM binding z-score [17] | PBM binding z-score [18]
CCTACTGGGCAACGAAAGGTCATTGATTCAGTGA | 2.25 | 2.56 | -0.412 | 0.102 | 3.81 | 5.18 | 1.89 | 5.49 | 2.52 | 3.96 | 4.44 | 4.88 | 4 | 0.496 | 4.73 | 3.09 | 0.612 | 2.35
CTACCAAGGTGAACAAGGTCGTTCATTACTATTC | 4.04 | 2.99 | 0.407 | 0.669 | 1.03 | 3.55 | 3.05 | 2.7 | 0.251 | 2.38 | 2.93 | 2.18 | 1.75 | 2.32 | 2.27 | 3.56 | 2.2 | 3.38
CAAACTAGGTCACAGAGGTCAAAATCCGTGCGTA | 8.53 | 9.12 | 3.39 | 4.84 | 4.55 | 6.48 | 10.3 | 6.58 | 2.93 | 5.11 | 5.16 | 7.05 | 7.16 | 3.22 | 7.21 | 4.7 | 2.77 | 5.94
TGAATGAGGTTATAAGATTAGGGAACGTTGCAAA | 1.08 | 1.82 | 0.868 | 0.168 | 0.438 | 0.788 | 0.176 | 1.31 | 0.154 | 1.15 | 0.24 | 1.43 | 1.01 | 0.551 | 1.87 | 1.68 | 0.15 | 0.323
CGACCAAGGTCATAGGAGGTCAGTGAAGACAGAT | 3.37 | 4.52 | 0.399 | -0.258 | 5.37 | 6.88 | 4.39 | 6.18 | 2.16 | 5.22 | 5.12 | 6.79 | 7.3 | 3.53 | 6.92 | 5.03 | 2.69 | 4.77
TCTCGGAGGACCCGAAGGTCAGAGCTTTCCAGAG | 0.809 | -0.16 | -1.17 | -1.31 | 0.165 | 1.42 | -0.264 | 1.89 | -0.281 | 2.35 | 2.83 | 2.16 | 1.76 | -0.207 | 1.82 | 1.62 | -0.184 | -0.145
GCTAGCAGGCCATTTGGGTGACTCAATGACGGGC | 1.46 | 0.949 | -0.802 | -0.751 | -0.989 | -0.366 | -0.793 | -0.229 | -1.01 | 0.0482 | -0.273 | -0.23 | 0.0183 | -0.541 | -0.076 | 0.189 | -0.653 | -0.481
CTACCTAGGTGAACAAGGTCGTTGATTACTATTC | 4.5 | 3.81 | 0.734 | 0.335 | 1.52 | 2.25 | 1.14 | 1.95 | 0.759 | 1.5 | 1.73 | 1.31 | 0.8 | 1.27 | 1.34 | 2.67 | 1.54 | 2.12
CAAACTAGGTCAAGGGTCAAAGTCGAGCCAACCA | 8.5 | 9.08 | 6.09 | 4.1 | 5.23 | 5.66 | 0.825 | 7.15 | 1.84 | 5.38 | 4.7 | 7.41 | 6.13 | 2.47 | 8.6 | 4.36 | 1.45 | 3.15
CCTAGTTGGTCAGGAGGTCACAGACCGGATATGA | 1.33 | 3.88 | 0.154 | 0.248 | 3.25 | 4.28 | 1.01 | 4.9 | 1.4 | 3.79 | 4.29 | 5.27 | 4.13 | 0.184 | 5.2 | 3.57 | 2.15 | 2.05
TGTCAAAGTTCAAAGGTAACGTTAGTATCCACAC | 0.507 | 4.64 | 0.572 | 1.49 | 2.93 | 5.67 | 4.38 | 6.71 | 1.65 | 5.29 | 4.11 | 6.39 | 6.13 | 4.32 | 7.81 | 3.18 | -0.0671 | 3.97
CTCGAAAGGTCGGTTGAGGTGAGTACACGGATAA | 0.186 | 0.928 | 0.39 | -0.276 | 0.988 | 3.2 | 0.172 | 2.11 | -0.296 | 3.15 | 2.53 | 2.89 | 2.79 | 0.908 | 2.34 | 5.21 | 1.47 | 1.71
AGAACGAGGGAACGCTGAGTTGATAGCAGAGTAG | 0.157 | 0.0104 | -0.0244 | -0.171 | -0.732 | -0.323 | -0.229 | -0.613 | 0.201 | -0.517 | -0.725 | -0.0293 | 0.175 | -0.477 | -0.0289 | -0.362 | -1.15 | 0.248
CAAACTAGGTCAAGGTCAATGTCGGTTTGTGCCA | 8.55 | 8.45 | 5.91 | 4.78 | 4.97 | 4.89 | 2.16 | 4.96 | 2.18 | 5.03 | 5.09 | 5.85 | 6.81 | 2.94 | 5.18 | 4.41 | 3.82 | 4.11
CGTCAAAGTTCAACTCAGGTAACGTAAAGCACGC | 0.639 | 2.02 | 0.699 | 0.924 | 4.03 | 5.4 | 3.74 | 4.37 | 1.92 | 5.15 | 4.24 | 5.85 | 6.43 | 4.55 | 5.06 | 5.03 | 1.38 | 4.21
CGAACGAGGGCATGAGTTGATACCAAATGCCGAT | 2.76 | 2.32 | -0.303 | -0.419 | 0.59 | 0.723 | 0.347 | 0.695 | -0.402 | 2.03 | 1.11 | 1.48 | 1.6 | 2.37 | 0.992 | 1.37 | -0.127 | 1.57
ATCTTTAGGTAAAAGTTCAGTGAATCCCGAGGAT | 0.803 | 3.1 | 1.38 | 1.31 | 1.01 | 2.07 | 1.47 | 1.56 | 0.328 | 2.51 | 2.61 | 1.69 | 1.85 | 1.27 | 1.57 | 1.76 | 0.573 | 1.63
